# Test results as given in PubChem BioAssay (NCI).
# The panel holds about 83,000 compounds, 20% with a hit somewhere; the sample as a whole holds those more often.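 Percent growth is the endpoint: 0 to 100 indicates growth inhibition (40 means 60% inhibition), 0 means no net growth, and negative values indicate cell death.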 A number with no mark means an inactive call. The source made the active and inactive calls. The calls were made as follows: active = growth percent below 10; inactive = the rest.
# What was measured:
# Assay in all cases: NCI-60 one-dose screen, 48 h (100 = growth as untreated, 0 = no growth, -100 = all killed)
# Settings in all cases: 10 µM unless noted
# SK-MEL-2 melanoma = system: SK-MEL-2 melanoma
# EKVX NSCLC = system: EKVX NSCLC
# SN12C renal = system: SN12C renal
# UO-31 renal = system: UO-31 renal
# TK-10 renal = system: TK-10 renal
# ACHN renal = system: ACHN renal
# CAKI-1 renal = system: CAKI-1 renal
# A498 renal = system: A498 renal
# CCRF-CEM leukemia = system: CCRF-CEM leukemia
# MOLT-4 leukemia = system: MOLT-4 leukemia
# SR leukemia = system: SR leukemia
# RPMI-8226 leukemia = system: RPMI-8226 leukemia
# OVCAR-8 ovarian = system: OVCAR-8 ovarian
# OVCAR-5 ovarian = system: OVCAR-5 ovarian
# OVCAR-4 ovarian = system: OVCAR-4 ovarian
# SK-OV-3 ovarian = system: SK-OV-3 ovarian
# OVCAR-3 ovarian = system: OVCAR-3 ovarian
# HS 578T breast = system: HS 578T breast
# NCI/ADR-RES ovarian = system: NCI/ADR-RES ovarian
# IGROV1 ovarian = system: IGROV1 ovarian
SMILES,growth (SK-MEL-2 melanoma),growth (EKVX NSCLC) [%],growth (SN12C renal),growth (UO-31 renal),growth (TK-10 renal) [%],growth (ACHN renal) [%],growth (CAKI-1 renal) [%],growth (A498 renal),growth (CCRF-CEM leukemia),growth (MOLT-4 leukemia) [%],growth (SR leukemia),growth (RPMI-8226 leukemia),growth (OVCAR-8 ovarian),growth (OVCAR-5 ovarian),growth (OVCAR-4 ovarian),growth (SK-OV-3 ovarian),growth (OVCAR-3 ovarian),growth (HS 578T breast) [%],growth (NCI/ADR-RES ovarian),growth (IGROV1 ovarian)
CS(=O)(CCCCN=C=S)=NC(=O)c1c(F)c(F)c(F)c(F)c1F (stereo unspecified),88.3%,99,90.9%,90%,76.9,49.6,96.3,88.8%,73.5%,82.5,23.1%,-3.75% (active),97.3%,100%,112%,97.3%,102%,88.7,103%,–
O=C1Nc2c(ccc(Cl)c2Cl)/C1=C/c1cc(Br)c(O)c(Br)c1,73.2%,47.3,80.2%,60.4%,96.7,70.8,46.8,48.9%,69%,63.8,39.3%,14.8%,51.4%,87.1%,64.9%,63%,27.3%,43.5,32.4%,47%
CSc1ncnc2c1ncn2C1CCCO1 (stereo unspecified),99.3%,95.6,99.1%,92.1%,106,99,79.1,146%,109%,106,113%,104%,109%,98.3%,95.1%,104%,120%,–,101%,120%
COC(=S)SCN(CSC(=S)OC)c1ccc(Cl)cc1,106%,70.3,80.7%,66.5%,109,75.3,62.8,86.8%,77.7%,81.7,123%,73.1%,91.3%,97.1%,87.6%,91.6%,104%,88.4,79.1%,95.4%
COc1ccc(-c2csc(NC(=O)CN3CCN(c4cc5c(cc4F)c(=O)c(C(=O)O)cn5C4CC4)CC3)n2)cc1,-11.5% (active),26.2,4.18% (active),21%,18,11.8,21.3,-10.1% (active),22.2%,24.2,16.7%,-9.43% (active),9.73% (active),37.4%,40.8%,-4.37% (active),12.7%,16.5,60.7%,–
NC(=S)N/N=C/c1ccc(OCc2ccccc2)cc1,54.2%,74.8,70.6%,22.8%,60.2,67,68.2,71.5%,39.1%,32.1,62.8%,1.94% (active),78.2%,89.7%,44.8%,80%,62.1%,81.2,83.7%,52.8%
CC1CN(Cc2ccco2)C(=S)N(c2ccccc2)C1=O (stereo unspecified),108%,84.2,92%,89.6%,100,93.8,60.4,100%,83.7%,122,91.2%,88.1%,104%,105%,97%,105%,106%,101,108%,–
CSc1[nH]c2ncnc(N)c2c1C#N,91%,83.2,99.4%,76%,85.4,97.4,37.7,125%,110%,89.7,99.5%,106%,115%,87.4%,94.2%,92.7%,125%,130,86.1%,92.4%
O=C1CCc2c(sc3[nH]c(=S)n(Cc4ccccc4)c(=O)c23)C1,-15.4% (active),13.9,7.15% (active),-4.69% (active),29.6,21.8,24.1,57.6%,4.68% (active),28.8,15.5%,3.36% (active),14.3%,9.59% (active),21.8%,22.2%,9.16% (active),–,4.56% (active),34.2%
O=[N+]([O-])c1cccc(-c2nc3sccn3c2-c2ccnc(NCCNS(=O)(=O)c3ccc(C(F)(F)F)cc3)n2)c1,26.9%,39.5,33%,17.3%,57.9,22.5,30.3,36.6%,20.2%,18.2,39.2%,4.8% (active),26.1%,87.4%,31.2%,74%,40.5%,66.4,26.9%,–
O=c1ccc2cc3ccccc3cc2[nH]1,97.5%,28.1,94.4%,76.4%,119,108,78.4,97.9%,-72.7% (active),87.3,82.1%,87.4%,105%,82%,95.1%,102%,87.4%,50.9,93%,–
Cn1c2ccccc2c2c3c(c4c5ccccc5[nH]c4c21)C(=O)N(N)C3=O,99.7%,77.3,52.2%,34.8%,82.5,14.2,30.7,60%,26.4%,21.1,5.54% (active),57.2%,66.7%,89.3%,73%,74%,69.6%,79.5,71.6%,72.7%
CCCCCn1cnc2c(=S)nc[nH]c21,121%,108,117%,99.1%,116,109,115,107%,97.1%,104,112%,81.9%,118%,121%,86.5%,98.7%,124%,101,113%,–
COc1cc(/C=N/N(C)C)ccc1O,101%,105,94.9%,89.1%,94.5,100,102,75.7%,94.5%,89.7,93%,92.4%,96.1%,106%,115%,97.1%,109%,–,107%,104%
COc1cc(NCCCCCN=C(N)NC(N)=NC(C)C)c2ncccc2c1,20.1%,42.2,25.9%,76.7%,66.7,105,100,110%,25.3%,27.9,46.3%,37.6%,23.8%,71.5%,-16.7% (active),83.3%,-39.8% (active),64,99.5%,-13.1% (active)
